Screens as filed in PubChem.
An excerpt weighted towards active compounds, which were near 2.9% of everything screened.
MEKK3 PB1 HTS = modulators of MEKK3-MEK5 PB1 binding, primary screen, biochemical, wildtype MEKK3, multiplex bead flow cytometry, Alexa488-MEK5; bead-based flow cytometry, Alexa488-MEK5 binding to MEKK3; actives lie on both sides; 0 = blocked by unlabeled MEK5, 100 = vehicle; binding response (% of control), % at 10 µM; actives 1.4% (n = 290,000); AID 1529, 2009; Mitogen-activated protein kinase kinase kinase 3 (Homo sapiens), Q99759;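 active means binding response more than 3 SD above or below the average of its plate-row segment, actives on both sides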;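 further: Alexa488 bead fluorescence after subtracting the streptavidin-only scavenger bead signal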
Target sequence (Q99759 whole entry, looked up): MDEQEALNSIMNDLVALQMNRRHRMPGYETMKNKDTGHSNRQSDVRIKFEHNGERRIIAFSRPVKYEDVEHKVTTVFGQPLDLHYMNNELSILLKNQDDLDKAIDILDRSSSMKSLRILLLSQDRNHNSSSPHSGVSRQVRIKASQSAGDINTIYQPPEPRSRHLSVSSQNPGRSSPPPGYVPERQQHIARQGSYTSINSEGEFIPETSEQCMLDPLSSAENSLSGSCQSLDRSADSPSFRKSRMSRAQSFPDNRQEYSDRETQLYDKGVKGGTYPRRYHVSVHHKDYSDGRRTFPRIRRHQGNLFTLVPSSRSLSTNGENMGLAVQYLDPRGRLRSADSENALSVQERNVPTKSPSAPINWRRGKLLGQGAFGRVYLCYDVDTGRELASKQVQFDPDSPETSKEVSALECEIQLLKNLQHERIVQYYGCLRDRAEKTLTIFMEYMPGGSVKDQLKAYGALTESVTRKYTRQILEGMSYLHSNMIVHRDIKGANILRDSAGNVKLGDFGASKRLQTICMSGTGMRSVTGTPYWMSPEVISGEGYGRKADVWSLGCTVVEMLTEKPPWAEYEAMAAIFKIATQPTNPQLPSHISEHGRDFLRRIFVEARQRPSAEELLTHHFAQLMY
GRK2 inh = compounds blocking aptamer binding on GRK2 – biochemical, human GRK2, bead flow cytometry, HTS, primary screen | actives 0.59% (n = 330,000) | Beta-adrenergic receptor kinase 1 (Homo sapiens), P25098 | inhibition of aptamer binding, % at 10 µM | FAM-aptamer displacement from GRK2;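 active means inhibition of aptamer binding above 40%, roughly 3 SD of noise, on plates passing a quality check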;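 further: median bead fluorescence of bound FAM aptamer so fluorescent compounds give negative values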
Beta2AR agonist = beta2AR agonists driving receptor internalization, primary screen, cell-based, FAP fluorogen, flow cytometry; Beta-2 adrenergic receptor (Homo sapiens), P07550; Am2.2-beta2AR cells; response, % (concentration not given with the values); actives 0.43% (n = 340,000); AID 504454, 2011;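 active means response above a set limit, near 3 SD of response in nonfluorescent compounds, cut at about 42% in these data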
MEKK2 mut-MEK5 = MEK5 binding signal on mutant MEKK2 PB1, primary screen, biochemical, multiplex bead flow cytometry, Alexa488-MEK5. Alexa488-MEK5 binding to MEKK2 mutant. percent response, % at 10 µM. actives 0.35% (n = 290,000). AID 1530, 2009; in the data active means percent response above about 24%, passing the limit was not always enough
MEKK2 WT-MEK5 = modulators of MEK5 binding to wildtype MEKK2, primary screen, biochemical, multiplex bead flow cytometry, Alexa488-MEK5. binding response (% of control), % at 10 µM. Alexa488-MEK5 binding to MEKK2 WT; actives lie on both sides. Mitogen-activated protein kinase kinase kinase 2 (Homo sapiens), Q9Y2U5. actives 1.1% (n = 290,000); in the data active means binding response below about 67% or above about 130%
MEKK2wt confirm = modulators of MEK5 binding to wildtype MEKK2, confirmation, biochemical, single concentration, multiplex bead flow cytometry; shares compounds with MEKK3 PB1 HTS; Alexa488-MEK5 binding to MEKK2 WT; actives lie on both sides; binding response (% of control), % at 10 µM; actives 2.4% (n = 5,900); in the data active means binding response below about 16% or above about 210%; inactive means in between
MEKK2mut-MEK5 = mutant MEKK2 PB1-MEK5 binding signal retest – biochemical, single concentration, multiplex bead flow cytometry, confirmation; Alexa488-MEK5 binding to MEKK2 mutant; AID 1893, 2009; shares compounds with MEKK3 PB1 HTS; actives 2% (n = 5,900); percent response, % at 10 µM; in the data active means percent response mostly above about 71%, no sharp cut-off; inactive means mostly below about 38%;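 further: higher means compound restores mutant binding toward wildtype level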
MEKK3 confirm = MEKK3 wild-type PB1 binding to MEK5, inhibitors, confirmation, biochemical, bead multiplex flow cytometry, single concentration, wildtype. binding response (% of control), % at 10 µM. AID 1894, 2009. actives 1.8% (n = 5,900). shares compounds with MEKK3 PB1 HTS. Alexa488-MEK5 binding to MEKK3; hits give low values;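 active means binding response below 72% of control, or above a set upper limit, though filed actives all read lower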;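 further: 100% = DMSO only wells and 0% = binding blocked by excess unlabeled MEK5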
Active calls of the source: *; i = inactive; x = not tested or not shown; [ ] = dose if it differs, or a comment.

SMILES	MEKK3 PB1 HTS	GRK2 inh	Beta2AR agonist	MEKK2 mut-MEK5	MEKK2 WT-MEK5	MEKK2wt confirm	MEKK2mut-MEK5	MEKK3 confirm
CCS(=O)(=O)N1CCC2(CC1)OCCN2S(=O)(=O)c1ccc(C)cc1	x	0	-3	x	x	x	x	x
Cc1noc(C)c1S(=O)(=O)N(C)C[C@H]1Oc2ccc(NC(=O)NC(C)C)cc2C(=O)N([C@H](C)CO)C[C@@H]1C	x	0	-3	x	x	x	x	x
CC(=O)Nc1cccc(C(=O)N2CCN(S(=O)(=O)c3ccc(C4CCCCC4)cc3)CC2)c1	x	x	8	x	x	x	x	x
COc1ccccc1-c1cc(C(=O)NC2CCN(C)CC2)c2ccc(Cl)c(C)c2n1	105	19	36	28*	155*	132	25	108
CS(=O)(=O)c1ccc(CNC(=O)[C@]2(C(F)(F)F)C[C@H](CCc3ccccc3)CCCO2)cc1	81*[inhibitor]	0	3	-6	86	93	-8	95
COc1ccc(-c2c[n+](CC(=O)N3c4ccccc4Sc4ccccc43)c3n2CCC3)cc1	101	0	4	16	123	x	x	x
COc1ccc(N(C(=O)c2snc(C(N)=O)c2N)C(C(=O)NC2CCCCC2)c2ccc(C)o2)cc1 (configuration not stated)	100	1	5	-2	89	x	x	x
Cc1ccc(OCCn2c(SCCO)nc3c(N)ncnc32)cc1	110	0	-11	12	113	x	x	x
N#Cc1nc(COc2ccccc2F)oc1NCCCn1ccnc1	1.0*[inhibitor]	0	-12	-26	2.0*[inhibitor]	97	2	93
COc1cc(CN2CCC(CO)(Cc3cccc(C(F)(F)F)c3)CC2)ccc1F	42*[inhibitor]	0	4	-23	69	122	7	102
CCN(CC)c1nc(OCCNC(=O)Nc2ccccc2)nc(N(CC)CC)n1	111	1	0	24*	118	95	-9	96
O=C(c1ccoc1)N1CCC2(CC1)Oc1ccc(Cl)cc1C(=O)C21CC(c2ccccc2)=NO1 (configuration not stated)	45*[inhibitor]	0	-6	2	53	99	-3	103
O=C(Nc1ccccn1)c1ccc([N+](=O)[O-])o1	98	4	-4	0	100	x	x	x
O=C(Cc1ccc(F)cc1)Nc1ccc(S(=O)(=O)N2CCCCC2)cc1	103	0	0	1	98	x	x	x
FC(F)(F)C(F)(F)C(F)(F)c1nnc2ccc(N3CCOCC3)nn12	103	1	-8	1	104	x	x	x
O=C1NCCCC1C(=O)N1CCN(C(c2ccccc2)c2ccccc2)CC1 (configuration not stated)	82*[inhibitor]	1	-4	-9	98	103	7	108
CC(C)(C)c1ccc(/C=N/NC(=O)c2ccccn2)cc1	87	0	28	86*	x	108	4	105
O=C(C(=O)N1CCCCC1)c1cn(CC(=O)N2CCCCCC2)c2ccccc12	93	0	16	-9	77	x	x	x
Cc1ccc(NC(=O)/C(C#N)=C/c2ccc(C)s2)c(C)c1	109	1	-19	13	39*[inhibitor]	105	-2	101
O=C(Nc1ccc(Cl)cc1)Nc1ccc2c(c1)N1CCN=C1S2	100	0	36	14	141*	143	27	104
O=C(CSc1nnc(-c2ccncc2)n1-c1ccc(Cl)cc1)NCc1cccs1	124*	3	-3	9	120	102	-3	102
Cc1ccc(N/N=C(\C#N)C(=N)N2CCOCC2)cc1	104	0	3	-1	108	x	x	x
O=C(NCC1CCCO1)C1CCN(S(=O)(=O)c2ccc(Br)cc2)CC1 (configuration not stated)	100	0	-4	1	102	x	x	x
Cc1ccc(C)n1-c1ccccc1N	108	0	x	7	110	x	x	x
COc1ccc(CCN2CC(C(=O)N(C)Cc3cccnc3)CC2=O)cc1OC (configuration not stated)	x	3	1	x	x	x	x	x
SMILES	MEKK3 PB1 HTS	GRK2 inh	Beta2AR agonist	MEKK2 mut-MEK5	MEKK2 WT-MEK5	MEKK2wt confirm	MEKK2mut-MEK5	MEKK3 confirm
Cc1c(Cl)ccc2c(C(=O)NCCN3CCCCC3)cc(-c3ccccn3)nc12	103	0	23	23	166*	121	6	95
Cc1nc(COC(=O)c2ccc(CO)cc2)cs1	0.0*[inhibitor]	0	0	-21	0.0*[inhibitor]	106	1	105
CCCCCN=C(N)N/N=C/c1c[nH]c2ccc(OC)cc12	117	0	47*	40*	263*	181	46	110
Nc1c(C(=O)N2CCCCCC2)oc2ccccc12	101	3	-4	2	106	x	x	x
CCOC(=O)CN(C(=O)CNC(=O)c1ccco1)C(C(=O)NC1CCCCC1)c1cccnc1 (configuration not stated)	100	1	0	1	99	x	x	x
CN1CCN(CC(=O)Nc2nc(-c3c[nH]c4ccccc34)cs2)CC1	102	0	7	29	145*	161	45	93
O=C(NCCCn1cccn1)C1CCC(=O)N(CCc2ccccc2)C1 (configuration not stated)	102	0	1	1	98	x	x	x
Cc1ccc2nc(Cl)c(C3CC(c4cccs4)=NN3C(=O)CCC(=O)O)cc2c1 (configuration not stated)	139*	0	-10	-1	103	86	0	90
C#CCOCCOCCOCCNc1nc(N2CCN(C(=O)[C@H](Cc3cc4ccccc4[nH]3)n3cc([C@@H](N)C(C)CC)nn3)CC2)nc(N2CCN(C(=O)[C@H](Cc3cc4ccccc4[nH]3)n3cc([C@@H](N)Cc4ccc(O)cc4)nn3)CC2)n1 (some centres not stated)	111	0	x	162*	313*	266*	104*	110
CCOc1ccccc1CN1C(=O)c2ccccc2C1C(=O)NC(C)CC (configuration not stated)	128*	0	-7	5	123	97	-7	97
O=C(Cc1cccs1)N/N=C/C=C\c1ccccc1[N+](=O)[O-]	110	2	-1	-2	100	x	x	x
CSc1ccc(Cl)c(C(=O)Nc2cc(S(=O)(=O)N3CCOCC3)ccc2N2CCOCC2)c1	x	1	6	x	x	x	x	x
